Screens: PubChem BioAssay, National Center for Advancing Translational Sciences (NCATS)
Many of the other results were omitted from the sample, so hits are more common in it than they were.
LASV entry inh – qHTS for Inhibitors of binding or entry into cells for Lassa Virus | Lassa virus pseudotype entry inhibition, cell reporter | Potency, µM (series often up to 37.9 µM), usual class: inhibitors | 300,000 compounds, 1.2% hits; calls by dose curve; tested in HEK293 cells; note: nearly all actives have a fitted effect of over 50% in size
Cycloheximide cs – Cycloheximide Counterscreen for Small Molecule Inhibitors of Shiga Toxin | 300,000 compounds, 12% hits | max response, % | AID 2314, 2010 | cell reporter, cycloheximide protein synthesis inhibition counterscreen; in the data active = max response mostly above about 13%, no sharp cut-off; inactive = mostly below about 14%; note: read at 38.3 µM for the half of the compounds with a filed dose
MARV entry inh – qHTS for inhibitors of binding or entry into cells for Marburg Virus; 300,000 compounds, 1.8% hits; Potency, µM (top dose mostly 37.8 µM), hits mostly inhibitors; Marburg virus pseudotyped entry inhibition, cell reporter; calls by dose curve; tested in HEK293 cells
Shiga inhibitor – A qHTS for Small Molecule Inhibitors of Shiga Toxin; 290,000 compounds, 9.2% hits; inhibition, % at 38.7 µM; Vero cells, Shiga toxin protein synthesis inhibition reporter; in the data active = inhibition mostly above about 28%, no sharp cut-off; inactive = mostly below about 43%
AMA1-RON2 inh – qHTS for Inhibitors of AMA1-RON; Towards Development of Antimalarial Drug Lead: Primary Screen; Plasmodium falciparum AMA1 (3D7) - RON2 peptide interaction; AlphaScreen AMA1-biotinylated RON2 peptide binding; Potency, µM (highest dose often 58.2 µM), most hits filed as inhibitors; 360,000 compounds, 0.2% hits; AID 720542, 2013; active = well fitted inhibition curve with a large enough effect; inconclusive = small, poorly fitted or top-dose-only effect; inactive = no such curve, though single readings can be large or run the other way; note: nearly all actives have a fitted effect of over 45% in size
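AMA1 (3D7) with his tag at 25 nM final met compounds first, then biotinylated RON2 peptide at 25 nM; detection used donor plus acceptor beads, 10 µg/mL apiece, read by AlphaScreen after 30 min at room temperature.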
Large screens that a line does not name were inactive.

COc1ccc(C(=O)N(Cc2ccco2)Cc2cccs2)c(O)c1	none
Cc1cccc(OCC(=O)NC(=S)Nc2ccc(S(=O)(=O)NC3CCCCC3)cc2)c1	none
O=C(O)c1cc(C(=O)O)cc(-c2ccc(/C=c3/sc4nc5ccccc5n4c3=O)o2)c1	AMA1-RON2 inh inconclusive
O=C(CS(=O)c1ccc(C(F)(F)F)cc1[N+](=O)[O-])Oc1ccccc1 (stereo not drawn)	LASV entry inh inconclusive, Cycloheximide cs 25, MARV entry inh inconclusive
COc1c(Cl)ccc(Cl)c1C(=O)NC(=S)N1CCOCC1	none
CCOC(=O)c1ccc(NC(=O)c2noc3c2CCCC3)cc1	none (no result: Cycloheximide cs, MARV entry inh, Shiga inhibitor, AMA1-RON2 inh)
CC(NC(=O)/C=C/c1ccccc1[N+](=O)[O-])C1CC2CCC1C2 (stereo not drawn)	none
Nn1nnc2ccccc21	Cycloheximide cs 13.9
COC(=O)CC=C[C@@H](C)[C@@H](C=NOC[C@@H](O)COCc1ccco1)OC	none (no result: LASV entry inh, Cycloheximide cs, Shiga inhibitor, AMA1-RON2 inh)
Cc1ccc2cc(CN(C(=O)c3ccco3)c3ccccc3)c(=O)[nH]c2c1	Cycloheximide cs 23
CNC(=O)c1ccc(NC(=O)c2ccc3c(=O)n4c(nc3c2)CCC4)cc1	none (no result: LASV entry inh, Cycloheximide cs, MARV entry inh, Shiga inhibitor)
CC(C)CCn1c(=O)c2sccc2n2c(CCCC(=O)Nc3ccc(F)c(Cl)c3)nnc12	none (no result: Cycloheximide cs, MARV entry inh, Shiga inhibitor, AMA1-RON2 inh)
COc1ccc(C(NC(=O)c2c(F)c(F)c(F)c(F)c2F)c2ccccc2)cc1 (stereo not drawn)	LASV entry inh 22µM, MARV entry inh inconclusive
CC(C)c1ccc(NC(=S)N2CCCC(c3ccc(F)cc3)=N2)cc1	MARV entry inh 2.5µM
COc1cccc(OCC(=O)O)c1	none
Cc1cc2c(c(C)c1Cl)C(c1ccc3c(c1)OCO3)CC(c1ccccc1)O2 (stereo not drawn)	none (no result: LASV entry inh, MARV entry inh, AMA1-RON2 inh)
CCN(CC)C(=O)CSc1nc2c(sc(=S)n2-c2ccccc2)c(=O)n1Cc1ccco1	LASV entry inh inconclusive, MARV entry inh 9.2µM
Cc1ccc(-c2nc3ccccn3c2Nc2ccc3c(c2)OCO3)o1	none (no result: Cycloheximide cs, Shiga inhibitor, AMA1-RON2 inh)
COc1ccccc1Nc1nc(N)nc(CN2CCc3ccccc3C2)n1	none
O=C(NCc1cccnc1)Nc1ccc(Br)cc1	Cycloheximide cs 30 (no result: LASV entry inh, MARV entry inh)
CC12CN3CCN(CC(C3)/C1=N\NC(=O)Nc1cccc(Cl)c1)C2	Cycloheximide cs 26.3, MARV entry inh inconclusive
O=C(NN=C1CCCC1)c1cccs1	Cycloheximide cs 63, Shiga inhibitor 91
O=C(c1cccs1)N1CCN(c2nc3ccccc3s2)CC1	none (no result: LASV entry inh, MARV entry inh)
O=C(NNC(=O)C1C2C=CC(C2)C1C(=O)O)c1cc(Cl)ccc1O (stereo not drawn)	Cycloheximide cs 19
O=C(O)c1ccc(NC(=S)Nc2ccccc2)cc1	Cycloheximide cs 15.7, MARV entry inh inconclusive
CC(CCN1CCCCc2nc(C)c(C)cc21)=NOC[C@@H](O)[C@H]1O[C@@H]2OC(C)(C)O[C@H]2[C@@H]1O	LASV entry inh inconclusive (no result: Cycloheximide cs, Shiga inhibitor, AMA1-RON2 inh)
Cc1ccccc1-c1ccc(C(=O)Nc2cccc(F)c2)o1	Cycloheximide cs 47, Shiga inhibitor 50
CCOC(=O)C1=C(O)c2ccccc2C(=O)/C1=C\c1ccc(CC)cc1	LASV entry inh inconclusive, Cycloheximide cs 31.4, MARV entry inh 2.06µM, Shiga inhibitor 58.5, AMA1-RON2 inh inconclusive
Cc1nn(-c2ccccc2)c(Cl)c1C(=O)NCC(C)C	LASV entry inh inconclusive
COC(=O)N1C(=O)[C@@](c2ccc(OC)cc2)(C(C)C)N1C(=O)OC	Cycloheximide cs 16, Shiga inhibitor 19 (no result: LASV entry inh, MARV entry inh)
COc1cccc(CNC(=O)c2cc3oc4ccccc4c3n2C)c1OC	LASV entry inh 5.6µM, MARV entry inh inconclusive
Cc1ncsc1CCOC(=O)c1ccc(N2CCOCC2)c([N+](=O)[O-])c1	none (no result: LASV entry inh, MARV entry inh)
c1cnn(-c2nc(N3CCOCC3)nc(N3CCOCC3)n2)c1	LASV entry inh inconclusive, MARV entry inh inconclusive
COCCNC(=S)Nc1ccc2[nH]c(=O)[nH]c2c1	none (no result: LASV entry inh, MARV entry inh)
Cc1ccccc1CN1C(=O)C(O)(c2c[nH]c3ccccc23)c2cc(Cl)ccc21 (stereo not drawn)	LASV entry inh inconclusive, MARV entry inh 8.91µM (no result: Cycloheximide cs, Shiga inhibitor, AMA1-RON2 inh)
C=C(C)Cn1c(C)cc(C)c(S(=O)(=O)c2ccc(C)cc2)c1=O	AMA1-RON2 inh inconclusive
COc1ccc(C2CC(c3cccs3)=NN2C(=O)CN2CCCCC2)cc1 (stereo not drawn)	Shiga inhibitor 26.0
